CSC inhib – cancer stem cell viability inhibitors, primary screen, luminescence. cancer stem cell-like cells viability. inhibition, % at 7.5 µM. 1.1% of 300,000 active. AID 2717, 2010; in the data active = inhibition above about 75%; tested in HMLE shEcad cells
aSyn 5UTR inh – MLPCN primary screen, SNCA 5' untranslated region. alpha-synuclein 5'UTR reporter, inhibitor activity. inhibition, % (tested at 7.5 µM). 0.82% of 300,000 active. AID 1813, 2009; in the data active = inhibition above about 60%;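 also: H4 neuroglioblastoma cells stably carrying SNCA 5'UTR luciferase fusion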
697 NFkB inh – inhibitors of PMA/ionomycin-induced NF-kB reporter, 697 cells, primary screen, B-cell NF-kB inhibitor project, cell-based, luminescence, uHTS; AID 435022, 2010; 0.33% of 330,000 active; 697 B-cell NF-kB luciferase reporter, 16 h; inhibition, % at 4 µM; in the data active = inhibition above about 35%
Gli-Sufu antag – Gli-Sufu pathway antagonists, primary screen, luciferase luminescence, Sufu-KO-LIGHT cells, uHTS | Sufu-KO-LIGHT fibroblasts, Gli luciferase reporter luminescence | 0.74% of 340,000 active | inhibition, % at 5 µM;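 active = inhibition above about 55%, limit read from the data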
Jurkat NFkB inh – inhibitors of induced NF-kB luciferase reporter, primary screen, TCR NF-kB activation inhibitor project, cell-based, luminescence, uHTS. 0.53% of 330,000 active. inhibition, % at 4 µM. Jurkat, PMA/ionomycin-induced NF-kB luciferase reporter; in the data active = inhibition above about 50%
Mdm2 MdmX PPI – inhibitors of human Mdm2-MdmX association, primary screen, cell-based, luminescence, split luciferase, SaOS-2, uHTS | Protein Mdm4 (Homo sapiens) + E3 ubiquitin-protein ligase Mdm2 (Homo sapiens), … | SaOS-2 split-luciferase Mdm2/MdmX complementation | inhibition, % at 8 µM | 3% of 330,000 active;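 active = inhibition of at least 50% at 8 µM in the primary screen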
Target sequence (O15151 whole entry, looked up): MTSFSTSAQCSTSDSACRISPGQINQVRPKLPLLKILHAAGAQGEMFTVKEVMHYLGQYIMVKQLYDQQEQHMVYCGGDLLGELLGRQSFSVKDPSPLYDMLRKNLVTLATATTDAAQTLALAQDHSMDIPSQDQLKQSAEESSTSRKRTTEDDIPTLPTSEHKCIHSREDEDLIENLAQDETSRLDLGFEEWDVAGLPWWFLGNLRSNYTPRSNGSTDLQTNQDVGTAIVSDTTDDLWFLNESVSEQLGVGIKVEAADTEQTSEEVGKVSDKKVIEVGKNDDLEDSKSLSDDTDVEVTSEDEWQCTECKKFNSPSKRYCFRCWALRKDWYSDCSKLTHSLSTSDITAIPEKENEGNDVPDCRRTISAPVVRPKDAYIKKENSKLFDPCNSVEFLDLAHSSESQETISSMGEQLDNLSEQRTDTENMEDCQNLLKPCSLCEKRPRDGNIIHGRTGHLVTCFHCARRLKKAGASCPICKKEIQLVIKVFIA
Target sequence (Q00987 whole entry, looked up): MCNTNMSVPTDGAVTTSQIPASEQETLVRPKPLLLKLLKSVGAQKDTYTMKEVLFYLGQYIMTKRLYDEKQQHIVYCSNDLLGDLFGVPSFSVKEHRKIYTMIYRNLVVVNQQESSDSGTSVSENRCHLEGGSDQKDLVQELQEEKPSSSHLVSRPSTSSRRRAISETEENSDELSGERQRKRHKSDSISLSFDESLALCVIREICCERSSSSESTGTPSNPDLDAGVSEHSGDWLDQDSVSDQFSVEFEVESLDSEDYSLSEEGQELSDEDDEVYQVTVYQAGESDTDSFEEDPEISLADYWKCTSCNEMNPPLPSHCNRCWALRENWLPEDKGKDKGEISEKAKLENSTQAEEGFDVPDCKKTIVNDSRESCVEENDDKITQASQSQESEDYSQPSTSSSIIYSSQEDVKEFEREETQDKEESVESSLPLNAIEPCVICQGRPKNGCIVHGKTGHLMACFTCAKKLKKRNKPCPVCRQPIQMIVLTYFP
Gli-Sufu confirm – Gli-SUFU pathway antagonists, confirmation, single concentration, luciferase luminescence, Sufu-KO-LIGHT cells | shares compounds with Gli-Sufu antag | Gli luciferase reporter | inhibition, % at 5 µM | 40% of 2,500 active | AID 602428, 2012;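 active = mean inhibition at 5 µM reaching about 45%, limit read from the data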
SufuKO cytotox – cytotoxicity in Sufu-KO-LIGHT cells, confirmation, cytotoxicity control for Gli-SUFU antagonist project, cell-based, ATP luminescence, single concentration. AID 651994, 2013. 32% of 2,500 active. shares compounds with Gli-Sufu antag. cytotoxicity, % at 5 µM;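 active = mean cytotoxicity at 5 µM above about 25%, limit read from the data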;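 also: cells exposed to compound overnight for roughly 16 to 18 hours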
Wnt3a cs – Wnt3a reporter signal inhibition, confirmation, counter-screen for Gli-SUFU antagonist project, Wnt-LIGHT cells, luminescence, single concentration. shares compounds with Gli-Sufu antag. Wnt3a-driven luciferase reporter. inhibition, % at 6.25 µM. 20% of 2,500 active;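 active = mean inhibition above about 25%, limit read from the data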
A number is an active result; 0 = inactive; - = not tested or not shown. Most compounds without a hit are left out; they make up all but 4.5% or so of the library.

SMILES	CSC inhib	aSyn 5UTR inh	697 NFkB inh	Gli-Sufu antag	Jurkat NFkB inh	Mdm2 MdmX PPI	Gli-Sufu confirm	SufuKO cytotox	Wnt3a cs
CCn1c(=NC(=O)CS(=O)(=O)c2ccccc2)sc2cccc(OC)c21	0	0	0	67	0	0	67	0	0
Cc1ccccc1NC(=S)N(CCc1c(C)[nH]c2ccc(F)cc12)Cc1ccncc1	0	0	0	59.0	0	0	0	25.7	0
Cc1ccc(NC(=O)CSc2n[nH]c(-c3ccco3)n2)c(C)c1	0	0	0	57	0	0	0	0	0
O=C(c1ccc([N+](=O)[O-])cc1)N(Cc1ccc(Cl)cc1)N1C(=O)CCCC1=O	0	0	0	78	0	0	90	71	0
COc1ccc(C(CNC(=O)c2cc(S(=O)(=O)N3CCN(c4ccccc4)CC3)ccc2Cl)N(C)C)cc1 (centres undefined)	0	-	0	68.3	0	0	0	0	0
Cc1cccc(NC(=O)c2cc([N+](=O)[O-])ccc2Cl)c1O	0	0	-	0	-	-	-	-	-
CCC1Sc2ccc(S(=O)(=O)CCC(=O)Nc3ccccc3Cl)cc2NC1=O (centres undefined)	0	0	0	0	0	0	0	0	0
CCOC(=O)Cc1c(C)nc2c(-c3ccccc3)cnn2c1C	0	0	0	0	0	0	-	-	-
COc1ccc(CC(=O)N/N=C(\C)CC(=O)NCc2ccco2)cc1OC	0	0	0	0	0	0	-	-	-
C/C(=N\Nc1nncc2ccccc12)c1ccc(C(C)(C)C)cc1	0	0	0	0	0	0	-	-	-
COc1ccc(CCN2C(=O)c3ccncc3C2=O)cc1OC	0	0	0	0	0	0	-	-	-
COc1ccccc1CCNC(=O)CCSc1nc(-c2ccco2)cc(C(F)(F)F)n1	0	0	0	0	0	0	-	-	-
C=COCCCNc1ncnc2sc(-c3ccccc3)cc12	0	0	0	61	0	0	48	39	0
COc1ccc(NC(=O)Nc2ccc3c(c2)N(C)C(=O)CS3)cc1OC	0	0	0	0	0	0	-	-	-
CCN1CCN(CC(O)COC(c2ccccc2)c2ccccc2C)CC1 (centres undefined)	0	0	0	0	0	0	-	-	-
Cc1cccc(C(=O)Oc2c(Br)cc(Br)cc2/C=N/NC(=O)c2ccncc2)c1	-	0	0	0	0	0	-	-	-
COC(=O)c1ccc(COc2ccc(/C=C(\C#N)c3nc4ccccc4[nH]3)cc2OC)o1	0	0	0	0	0	0	-	-	-
COc1ccc2cc(C(=O)N3CCN(c4ccc(F)cc4)CC3)[nH]c2c1	0	0	0	0	0	0	-	-	-
CCCNCc1cc(OC)c(OCC(=O)NCCc2ccccc2)cc1Br	0	0	0	0	0	0	-	-	-
CCn1cc(CNC(=O)C2CCC(=O)N(Cc3ccccc3F)C2)cn1 (centres undefined)	0	0	0	0	0	0	0	0	0
C=CCSc1nnc(NC(=O)c2cccc(S(=O)(=O)N(C)c3ccccc3)c2)s1	0	0	0	74	0	0	0	0	0
O=C(CCc1nc2ccccc2c(=O)[nH]1)OCc1ccc(-c2ccccc2)cc1	0	0	0	96	0	0	0	0	0
CCOC(=O)c1nn(-c2ccccc2C)c(=O)cc1OCC(=O)N1CCN(c2ccccc2)CC1	0	0	0	0	0	0	-	-	-
CCOc1cccc(/C=N/NC(=O)c2cccnc2)c1O	0	0	0	58.6	0	0	0	0	33.0
O=C(Nc1nc(-c2cc3ccccc3o2)cs1)c1ccc(S(=O)(=O)N2CCCC2)cc1	0	0	0	0	0	0	58.6	29.6	0
SMILES	CSC inhib	aSyn 5UTR inh	697 NFkB inh	Gli-Sufu antag	Jurkat NFkB inh	Mdm2 MdmX PPI	Gli-Sufu confirm	SufuKO cytotox	Wnt3a cs
CC(C)CCNC(=O)C1CCCN(S(=O)(=O)c2ccc3c(c2)CC(C)N3C(=O)C2CC2)C1 (centres undefined)	0	0	0	57	0	0	0	0	0
CCCc1nnc(NC(=O)CCC(=O)N2CCC(C)CC2)s1	0	0	0	0	0	0	-	-	-
COc1cccc(C(=O)NCCN2CCN(c3ccc(Cl)cc3)CC2)c1	0	-	0	0	0	0	0	0	0
COc1cc(/C=N/NC(=O)c2ccncc2)ccc1OC(C)=O	0	0	0	58.4	0	0	0	0	0
CC1=C(C(N)=O)C(c2cccnc2)n2nc(SCc3ccccc3Cl)nc2N1 (centres undefined)	0	0	0	58	0	0	0	0	0
Cn1ncc(N=Cc2ccccc2)c1C(=O)Nc1cccc(Cl)c1	0	0	0	0	0	0	-	-	-
NC(=O)Cn1c(S(=O)(=O)Cc2ccccc2)nc2ccccc21	0	0	0	0	0	0	-	-	-
CN(C)c1ccc(C(=O)c2ccccc2)cc1	0	0	0	0	0	0	-	-	-
O=S(=O)(NCCn1ccc2ccccc21)c1ccccc1	0	0	0	0	0	0	-	-	-
CC(NC(=O)CCNC(=O)c1ccccc1Cl)C1CC2CCC1C2 (centres undefined)	0	0	0	0	0	0	0	0	0
CCOC(=O)C(NCc1ccccn1)(NC(=O)c1cccnc1)C(F)(F)F (centres undefined)	0	0	0	95.8	0	0	0	0	0
Cc1onc(C(=O)N2CCN(c3ccccc3)CC2)c1[N+](=O)[O-]	-	0	0	0	0	0	-	-	-
Cc1cccc(OCCn2cc(/C=N/NC(=O)c3ccncc3)c3ccccc32)c1	0	0	0	96.2	0	0	0	28.7	0
O=C(COc1ccccc1)Nc1ccc(Cl)cn1	0	0	0	0	0	0	-	-	-
O=C(Nc1cc(N2CCCCC2)ncn1)c1ccccc1	0	0	0	71.5	0	0	76.9	0	0
O=c1c2cnn(-c3ccccc3)c2ncn1Cc1ccco1	0	0	0	0	0	0	-	-	-
NS(=O)(=O)c1cccc(NC(=O)CCN2C(=O)C3CCCCC3C2=O)c1 (centres undefined)	-	-	0	0	0	0	-	-	-
COc1ccc(OCC(=O)Nc2ccc3c(c2)nc(CCN2CCN(C)CC2)n3C)cc1	0	0	0	0	0	0	0	0	0

Compound activity (PubChem)
